According to publication PMC5540273 (PLoS ONE, 2017):

Test system: ANKK1
Conditions: concentration: 1 μM, replicates: in singlicate; n = 1
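Note: KINOMEscan kinase panel screen.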

Row | Structure (SMILES) | %Inh
1 | CCC(=O)c1c(-c2ccccc2)c2cc(Cl)ccc2c(=O)n1Cc1cc(S(C)(=O)=O)n(CC(F)F)n1 | 0%
2 | CCC(=O)c1c(-c2ccccc2)c2cc(Cl)ccc2c(=O)n1Cc1cc(S(C)(=O)=O)n(CC(N)=O)n1 | 0%
3 | O=C(Nc1ccc2c(c1)OCO2)NC1CCN(c2ccnc(NCc3ccc(F)cc3)n2)CC1 [GSK1379859] | 0%
4 | Cn1c(=O)c(F)c(Nc2ccc(I)cc2F)c2c(=O)n(OC[C@H](O)CO)cnc21 | 0%
5 | Nc1nccc2scc(-c3ccc4c(c3)CCN4C(=O)Cc3ccccc3)c12 [GSK2576924] | 21%
6 | C[C@@H]1CC[C@H](C(=O)NC2CCCCC2)CN1c1cc(-c2ccc3c(N)n[nH]c3c2)nc(N)n1 [GSK2291363] | 20%
7 | O=C(NCCNc1ccnc(Nc2ccc(F)cc2)n1)Nc1ccc2c(c1)OCO2 [GSK1379882] | 18%
8 | CCS(=O)c1ccc(-c2coc3ccc(-c4nnc(C)o4)cc23)cc1 (centres unmarked) | 30%
9 | Cc1cccc(-c2cc(-c3c[nH]nc3-c3ccccn3)ccn2)c1 [GW679395] | 0%
10 | CN1C(=O)C(Nc2ccccc2)=C(c2ccccc2)C1=O [SB-300079] | 15%
11 | COc1cccc(-n2cnc3c(N)ncnc32)c1 [SKF-97416] | 14%
12 | COc1ccc(CNC(=O)NC2CCN(c3ccnc(Nc4ccc(F)cc4)n3)C2)cc1 (centres unmarked) [GSK1379706] | 8%
13 | Nc1n[nH]c2nnc(-c3ccccc3)c(-c3ccccc3)c12 [GW554060] | 0%
14 | Cc1nnc(-c2ccc3ncn(-c4ccc(S(C)=O)cc4)c3c2)o1 (centres unmarked) | 0%
15 | CCn1c(-c2nonc2N)nc2ccccc21 [SB-693162/GW549034] | 51%
16 | O=C(Nc1n[nH]c2cc(-c3ccccc3F)ccc12)C1CC1 [SB-733371] | 10%
17 | CC(C)(C)c1ccc(C(=O)Nc2cn3cc(-c4ccccc4)ccc3n2)cc1 | 0%
18 | Nc1ncnc2c1ncn2-c1cccc2ccccc12 [SKF-97184] | 0%
19 | CCCC(=O)Nc1n[nH]c2ncc(-c3cccc4ccccc34)cc12 [SB-642057] | 7%

Row | Structure (SMILES) | %Inh
20 | Cc1cccc(-c2nc(Nc3ccc4c(cnn4C)c3)c3ccccc3n2)n1 [GW876731] | 16%
21 | COC(=O)c1c(-c2ccccc2)c2cc(Br)ccc2c(=O)n1Cc1ccc(NC(=O)CCC(=O)O)cc1 | 0%
22 | O=C1NC(=O)C(c2ccccc2)=C1Nc1cccc(O)c1 [SB-390534] | 0%
23 | CCCNC(=O)Nc1ccc(Oc2ncnc3ccn(C)c23)cc1 | 0%
24 | COc1cc2nccc(Nc3cccc(Oc4ccccc4)c3)c2cc1OC.Cl [GW284543] | 0%
25 | COc1cc2ncn(-c3cc(OCCCc4ccccc4)c(C(N)=O)s3)c2cc1OC [GSK205189] | 0%
26 | CCn1c(-c2ccoc2)nc2cnccc21 [SB-733887] | 0%
27 | COc1ccc(-c2coc3ccc(-c4nnc(SCc5cccc(C#N)c5)o4)cc23)cc1 | 19%
28 | COC(=O)c1c(-c2ccccc2)c2cc(C)ccc2c(=O)n1Cc1ccccc1 | 0%
29 | CCc1nc(-c2cccc(C)c2)c(-c2ccncc2)s1 | 0%
30 | Cc1ccc(Oc2ccc(Nc3ncnc4cc[nH]c34)cc2C)cn1 | 5%
31 | COc1cccc(C2=C(N(C)c3ccccc3)C(=O)NC2=O)c1 [SB-334865] | 0%
32 | COc1ccc(-n2cnc3c(N)ncnc32)cc1 [SKF-97236] | 17%
33 | Cc1c(Cn2c(C)nn3c(=O)cc(N4CCO[C@H](C)C4)nc23)cccc1C(F)(F)F [GSK2373690] | 0%
34 | COc1cc(Nc2nccc(N3CCC(NC(=O)C(C)c4ccc(Cl)cc4)C3)n2)cc(OC)c1OC (centres unmarked) [GSK1379757] | 17%
35 | COc1cc2ncn(-c3cc(OCc4ccc(S(C)(=O)=O)cc4)c(C(N)=O)s3)c2cc1OC [GW869979] | 20%
36 | Cc1nnc(-c2ccc(C)c(-c3ccc(C(=O)O)cc3)c2)o1 [GW608005] | 0%
37 | COc1ccc(-c2cc3c(C)nc(N)nc3n([C@H]3CC[C@H](O)CC3)c2=O)cn1 | 0%

Test system: T1, ARK5
T1 construct: gene NUAK1
Conditions: concentration: 1 μM, replicates: in singlicate; n = 1

Row | Structure (SMILES) | %Inh
38 | CCC(=O)c1c(-c2ccccc2)c2cc(Cl)ccc2c(=O)n1Cc1cc(S(C)(=O)=O)n(CC(F)F)n1 | 5%
39 | CCC(=O)c1c(-c2ccccc2)c2cc(Cl)ccc2c(=O)n1Cc1cc(S(C)(=O)=O)n(CC(N)=O)n1 | 0%
40 | O=C(Nc1ccc2c(c1)OCO2)NC1CCN(c2ccnc(NCc3ccc(F)cc3)n2)CC1 [GSK1379859] | 6%
41 | Cn1c(=O)c(F)c(Nc2ccc(I)cc2F)c2c(=O)n(OC[C@H](O)CO)cnc21 | 0%
42 | Nc1nccc2scc(-c3ccc4c(c3)CCN4C(=O)Cc3ccccc3)c12 [GSK2576924] | 9%
43 | C[C@@H]1CC[C@H](C(=O)NC2CCCCC2)CN1c1cc(-c2ccc3c(N)n[nH]c3c2)nc(N)n1 [GSK2291363] | 6%
44 | O=C(NCCNc1ccnc(Nc2ccc(F)cc2)n1)Nc1ccc2c(c1)OCO2 [GSK1379882] | 11%
45 | CCS(=O)c1ccc(-c2coc3ccc(-c4nnc(C)o4)cc23)cc1 (centres unmarked) | 0%
46 | Cc1cccc(-c2cc(-c3c[nH]nc3-c3ccccn3)ccn2)c1 [GW679395] | 0%
47 | CN1C(=O)C(Nc2ccccc2)=C(c2ccccc2)C1=O [SB-300079] | 0%
48 | COc1cccc(-n2cnc3c(N)ncnc32)c1 [SKF-97416] | 0%
49 | COc1ccc(CNC(=O)NC2CCN(c3ccnc(Nc4ccc(F)cc4)n3)C2)cc1 (centres unmarked) [GSK1379706] | 16%
50 | Nc1n[nH]c2nnc(-c3ccccc3)c(-c3ccccc3)c12 [GW554060] | 9%
51 | Cc1nnc(-c2ccc3ncn(-c4ccc(S(C)=O)cc4)c3c2)o1 (centres unmarked) | 21%
52 | CCn1c(-c2nonc2N)nc2ccccc21 [SB-693162/GW549034] | 3%
53 | O=C(Nc1n[nH]c2cc(-c3ccccc3F)ccc12)C1CC1 [SB-733371] | 0%
54 | CC(C)(C)c1ccc(C(=O)Nc2cn3cc(-c4ccccc4)ccc3n2)cc1 | 13%
55 | Nc1ncnc2c1ncn2-c1cccc2ccccc12 [SKF-97184] | 0%
56 | CCCC(=O)Nc1n[nH]c2ncc(-c3cccc4ccccc34)cc12 [SB-642057] | 6%

Row | Structure (SMILES) | %Inh
57 | Cc1cccc(-c2nc(Nc3ccc4c(cnn4C)c3)c3ccccc3n2)n1 [GW876731] | 5%
58 | COC(=O)c1c(-c2ccccc2)c2cc(Br)ccc2c(=O)n1Cc1ccc(NC(=O)CCC(=O)O)cc1 | 0%
59 | O=C1NC(=O)C(c2ccccc2)=C1Nc1cccc(O)c1 [SB-390534] | 0%
60 | CCCNC(=O)Nc1ccc(Oc2ncnc3ccn(C)c23)cc1 | 0%
61 | COc1cc2nccc(Nc3cccc(Oc4ccccc4)c3)c2cc1OC.Cl [GW284543] | 0%
62 | COc1cc2ncn(-c3cc(OCCCc4ccccc4)c(C(N)=O)s3)c2cc1OC [GSK205189] | 0%
63 | CCn1c(-c2ccoc2)nc2cnccc21 [SB-733887] | 0%
64 | COc1ccc(-c2coc3ccc(-c4nnc(SCc5cccc(C#N)c5)o4)cc23)cc1 | 16%
65 | COC(=O)c1c(-c2ccccc2)c2cc(C)ccc2c(=O)n1Cc1ccccc1 | 4%
66 | CCc1nc(-c2cccc(C)c2)c(-c2ccncc2)s1 | 17%
67 | Cc1ccc(Oc2ccc(Nc3ncnc4cc[nH]c34)cc2C)cn1 | 0%
68 | COc1cccc(C2=C(N(C)c3ccccc3)C(=O)NC2=O)c1 [SB-334865] | 1%
69 | COc1ccc(-n2cnc3c(N)ncnc32)cc1 [SKF-97236] | 0%
70 | Cc1c(Cn2c(C)nn3c(=O)cc(N4CCO[C@H](C)C4)nc23)cccc1C(F)(F)F [GSK2373690] | 2%
71 | COc1cc(Nc2nccc(N3CCC(NC(=O)C(C)c4ccc(Cl)cc4)C3)n2)cc(OC)c1OC (centres unmarked) [GSK1379757] | 34%
72 | COc1cc2ncn(-c3cc(OCc4ccc(S(C)(=O)=O)cc4)c(C(N)=O)s3)c2cc1OC [GW869979] | 0%
73 | Cc1nnc(-c2ccc(C)c(-c3ccc(C(=O)O)cc3)c2)o1 [GW608005] | 11%
74 | COc1ccc(-c2cc3c(C)nc(N)nc3n([C@H]3CC[C@H](O)CC3)c2=O)cn1 | 4%
